The list is not random: actives were taken first. Their share in the collection is about 2%.
HTT ATP protect = qHTS Multiplex Assay to Identify Dual Action Probes in a Cell Model of Huntington: Cytoprotection (ATP) | Potency, µM (top dose mostly 56.4 µM), for inactives: cytoprotection (ATP increase), most hits filed as activators | AID 1471, 2008 | hit rate 0.14% among 230,000 | PC12 HTT-Q103 induced, cytoprotection, ATP luminescence, 40 h; also: potency is read from the fitted curve at half-maximal effect; % of control where 0% means no effect; nearly all actives have a fitted effect of over 45% in size
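Cells were plated at 1500 per well in phenol red-free DMEM with 5% equine and 5% calf serum. Tebufenozide (100 nM final) and compounds were added, then ATPlite reagent, and luminescence was read.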
HttQ103 aggreg = qHTS Multiplex Assay to Identify Dual Action Probes in a Cell Model of Huntington: Aggregate Formation (GFP) | PC12 HttQ103-GFP aggregates, Acumen cytometry, 40 h | Potency, µM (titrated, usually from 46.1 µM), inactives show at the top dose activity change, negative = inhibition, hits mostly inhibitors | hit rate 1.1% among 220,000 | AID 1688, 2009; also: potency is read from the fitted curve at half-maximal effect; % is scaled to controls: 0 for no effect and ±100 for the full control effect; nearly all actives have a fitted effect of over 60% in size
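Aggregate formation scored by laser-scanning cytometer (488 excitation, 500–530 emission) in lysed PC12 cells expressing Q103-GFP after 100 nM tebufenozide induction; library tested in dose series, with ATPLite reagent added in the multiplex.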
TRb SRC2 PPI = qHTS for Inhibitors of the Interaction of Thyroid Hormone Receptor and Steroid Receptor Coregulator 2 | Thyroid hormone receptor beta (Homo sapiens), P10828 | hit rate 0.065% among 280,000 | TRbeta-SRC2 peptide binding, fluorescence polarization; receptor liganded with 1 µM T3 | Potency, µM (titrated, usually from 106 µM), for the others: at the top dose activity change, negative = inhibition, actives largely listed as inhibitors;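 also: potency is read from the fitted curve at half-maximal effect; plate controls were bound peptide for no effect and peptide without receptor for full effect; nearly all actives have a fitted effect of over 50% in size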
Target sequence (P10828 whole entry, looked up): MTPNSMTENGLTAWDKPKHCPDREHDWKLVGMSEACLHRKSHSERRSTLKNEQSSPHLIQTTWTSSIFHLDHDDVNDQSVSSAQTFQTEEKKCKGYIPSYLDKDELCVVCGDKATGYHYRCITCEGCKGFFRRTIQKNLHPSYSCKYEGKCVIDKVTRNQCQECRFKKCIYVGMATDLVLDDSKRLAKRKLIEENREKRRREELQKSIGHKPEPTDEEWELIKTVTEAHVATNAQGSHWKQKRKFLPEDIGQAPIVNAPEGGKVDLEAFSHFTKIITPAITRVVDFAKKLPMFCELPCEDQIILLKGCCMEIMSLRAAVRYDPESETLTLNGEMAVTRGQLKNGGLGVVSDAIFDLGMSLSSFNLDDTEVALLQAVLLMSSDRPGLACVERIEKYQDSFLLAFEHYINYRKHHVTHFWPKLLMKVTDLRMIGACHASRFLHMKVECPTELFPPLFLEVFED
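Quantitative HTS by FP: 0.6 uM TRb LBD, 20 nM labeled SRC2 20-mer, 1 uM T3, 5% DMSO; 5 hr ambient incubation; % activity per concentration and potencies from concentration series.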
TexasRed fluor = Total Fluorescence Counterscreen for Inhibitors of the Interaction of Thyroid Hormone Receptor and Steroid Receptor Coregulator 2 | hit rate 0.29% among 280,000 | TRb/SRC2 Texas Red total fluorescence interference | Potency, µM (doses to about 106 µM), for the others: top-dose fluorescence change, negative = quenching; active = well fitted curve in either direction with a large enough effect; inconclusive = small, poorly fitted or top-dose-only effect; also: potency is read from the fitted curve at half-maximal effect; % is scaled to controls: 0 for no effect and ±100 for the full control effect
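Human TRb ligand-binding domain at 0.6 uM with 20 nM Texas Red SRC2 peptide in Tris buffer containing 1 uM T3 and 5% DMSO, incubated with compound 5 h at ambient temperature. Total fluorescence (555/632 nm) calculated as parallel + 2 × perpendicular.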
KDM4E inh = qHTS Assay for Inhibitors of Human Jumonji Domain Containing 2E (JMJD2E) | hit rate 1.6% among 230,000 | AID 2147, 2009 | JMJD2E catalytic domain, FDH-coupled NADH fluorescence (FDH is formaldehyde dehydrogenase) | Potency, µM (highest dose often 57.1 µM), without a hit: at the top dose activity change, negative = inhibition, hits mostly inhibitors; active = well fitted inhibition curve with a large enough effect, not every such curve was filed as active; inconclusive = small, poorly fitted or top-dose-only effect, or another doubt; inactive = no such curve, though single readings can be large or run the other way;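 also: potency is read from the fitted curve at half-maximal effect; 0% = wells with enzyme and -100% = buffer wells without enzyme; nearly all actives have a fitted effect of over 50% in size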
Coupling enz = qHTS Assay for Inhibitors of Fructose-1,6-bisphosphate Aldolase from Giardia Lamblia: Coupling assay counterscreen; coupling enzyme system counterscreen, AmpLite Red fluorescence; activity change, negative = inhibition, % at 58.2 µM, hits read low; hit rate 0.67% among 290,000; in the data active = activity change below about -30%; also: % is scaled to controls: 0 for no effect and ±100 for the full control effect
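Fluorescence at 525 nm excitation and 598 nm emission measured inhibition of the coupled detection system without aldolase. Compounds (at 57.5 uM final) were preincubated 10 min at room temperature with coupling enzyme reagent before a 20 min substrate/AmpLite Red step.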
The depositor's hits bear a star; [ ] = dose if it differs, or a comment. Unless noted, calls follow the shape of the dose curve; as a rule, active = well fitted curve in the direction sought with a large enough effect; inconclusive = small, poorly fitted or top-dose-only effect, or another doubt; inactive = no such curve, though single readings can be large; an effect the other way counts as inactive or inconclusive.

For Cc1ccc(N(C)C(=O)N2CCN(S(=O)(=O)c3ccc4ccccc4c3)CC2)cc1 the results were HTT ATP protect 11%[10 µM], HttQ103 aggreg 11µM*, TRb SRC2 PPI 0%, TexasRed fluor -5%, KDM4E inh 2% and Coupling enz -2.
`CCOc1ccc(C(=O)N2CCN(Cc3cc(=O)n4nc(-c5ccccc5Cl)sc4n3)CC2)cc1` gave TRb SRC2 PPI -12% and TexasRed fluor 2%.
Screening O=[N+]([O-])c1cc2oc3c(c2c(C=NCc2ccncc2)c1O)CCCC3 returned HTT ATP protect 29%[10 µM], HttQ103 aggreg 2%, TRb SRC2 PPI -4%, TexasRed fluor -10%, KDM4E inh 28µM* and Coupling enz -32*.
C/C=C1/C(=O)C[C@H]2[C@@H]3CCC4=CC(=O)CC[C@]4(C)[C@H]3CC[C@]12C was read as HTT ATP protect -57%, TRb SRC2 PPI -1% and TexasRed fluor -1%.
Cc1ccc(S(=O)(=O)C(I)I)cc1 was read as TRb SRC2 PPI -3%[201 µM] and TexasRed fluor -10%[201 µM].
For COc1cccc(CNCCSc2nnnn2C)c1 the results were HTT ATP protect -6%[0.074 µM], HttQ103 aggreg 4%, TRb SRC2 PPI -3%, TexasRed fluor -7%, KDM4E inh 1% and Coupling enz -1.
COc1ccc(C(=O)CC2(O)C(=O)Nc3c(C)cccc32)c(OC)c1OC (centres undefined) was read as TRb SRC2 PPI 4% and TexasRed fluor 1%.
For COc1ccc(NC(=O)CSc2cc(-c3ccccc3)nc(C)n2)cc1 the results were TRb SRC2 PPI -26% and TexasRed fluor 8.9µM*[quencher].
COc1ccc(C(NC(=O)c2cccnc2)c2cc(Cl)c3cccnc3c2O)cc1OC (centres undefined) was read as HTT ATP protect -76%, HttQ103 aggreg 2.8µM*, TRb SRC2 PPI -10%, TexasRed fluor -4%, KDM4E inh -20% and Coupling enz 0.
`O=C(O)C[C@@H]1C(=O)O[C@@H]2C(COC(=O)c3cc(O)c(O)c(O)c3)O[C@@H](OC(=O)c3cc(O)c(O)c(O)c3)[C@@H](OC(=O)c3cc(O)c(O)c4c3[C@H]1[C@H](O)C(=O)O4)[C@H]2OC(=O)c1cc(O)c(O)c(O)c1` (some centres undefined) gave HTT ATP protect -2%[10 µM], HttQ103 aggreg 13%[9.22 µM], TRb SRC2 PPI 16%, TexasRed fluor inconclusive, KDM4E inh 0.71µM* and Coupling enz -23.
`O=C(CSCc1ccc(C(=O)O)cc1)Nc1ccc2ccccc2c1` gave HttQ103 aggreg 40µM*, TRb SRC2 PPI -8%, TexasRed fluor 1%, KDM4E inh 10% and Coupling enz 2.
Screening Cc1c(N=C2C=CC(=O)c3ccccc32)c(=O)n(-c2ccccc2)n1C returned HTT ATP protect -163%, HttQ103 aggreg inconclusive, TRb SRC2 PPI -25%, TexasRed fluor -23%, KDM4E inh inconclusive and Coupling enz -52*.
O=C1/C(=C/c2cccnc2)CC/C1=C\c1cccnc1 was read as HTT ATP protect 14%, HttQ103 aggreg 32%, TRb SRC2 PPI -3%, TexasRed fluor -2%, KDM4E inh 2% and Coupling enz 1.
For CCCCN(CC)CCNS(=O)(=O)c1cccc2cccnc12 the results were HTT ATP protect 23%.
CCNC(=O)[C@@H]1CCCN1C(=O)[C@H](CCCN=C(N)N)NC(=O)[C@H](CC(C)C)NC(=O)[C@@H](Cc1c[nH]c2ccccc12)NC(=O)[C@H](Cc1ccc(O)cc1)NC(=O)[C@H](CO)NC(=O)[C@H](Cc1c[nH]c2ccccc12)NC(=O)[C@H](Cc1cnc[nH]1)NC(=O)[C@@H]1CCC(=O)N1 was read as HTT ATP protect -99% and HttQ103 aggreg 7.9µM*.
`Nc1ccc2ncccc2c1` gave HTT ATP protect -17%, HttQ103 aggreg inconclusive, TRb SRC2 PPI -4%, TexasRed fluor -7%, KDM4E inh inconclusive and Coupling enz -39*.
For N#CC1(C#N)C(c2ccccc2)OC23CCCCC2C1(C#N)C(=N)O3 (centres undefined) the results were HTT ATP protect 14%[10 µM], HttQ103 aggreg -15%, TRb SRC2 PPI 45µM*, TexasRed fluor inconclusive, KDM4E inh inconclusive and Coupling enz 0.
COc1cc(NS(=O)(=O)c2ccc([N+](=O)[O-])cc2)c2ncccc2c1 was read as TRb SRC2 PPI 0%, TexasRed fluor 0% and Coupling enz -18.
Cc1ccc(N(C)C(=O)N2CCN(S(=O)(=O)c3ccc(C)cc3)CC2)cc1 was read as HTT ATP protect -8%, HttQ103 aggreg 13%, TRb SRC2 PPI -7%, TexasRed fluor 2%, KDM4E inh -4% and Coupling enz 0.
For O=[N+]([O-])c1ccc(CS(=O)Cc2ccccc2)cc1 (centres undefined) the results were HTT ATP protect -9%[10 µM].
For NS(=O)(=O)c1nc(S(=O)(=O)O)c2[nH]cnc2n1 the results were HTT ATP protect 1%[10 µM].
Screening Cc1cc(SCC(=O)NCc2ccc(Cl)cc2)nc(=O)[nH]1 returned TRb SRC2 PPI -10% and TexasRed fluor 1%.
COc1ccc(O)c(/C=N/NC(=S)Nc2cccnc2)c1 was read as HTT ATP protect -148%, HttQ103 aggreg 13µM*, TRb SRC2 PPI 3%, TexasRed fluor -2%, KDM4E inh inconclusive and Coupling enz 0.
C[C@@H](N)C1CCC(C(=O)Nc2ccncc2)CC1 (some centres undefined) was read as HTT ATP protect inconclusive, TRb SRC2 PPI 1%, TexasRed fluor -4%, KDM4E inh 0% and Coupling enz 0.
Screening CCOc1ccc(C(=O)Nc2nc3ccccc3[nH]2)cc1OCC returned HTT ATP protect -5%[10 µM], HttQ103 aggreg 13µM*, TRb SRC2 PPI 9%, TexasRed fluor -2%, KDM4E inh -3% and Coupling enz -2.
CC1CC2(CCCCC2)Nc2ccc3ccccc3c21 (centres undefined) was read as HTT ATP protect 39%[10 µM], HttQ103 aggreg -16%, TRb SRC2 PPI 0%, TexasRed fluor -3%, KDM4E inh inconclusive and Coupling enz -6.

Screening results from PubChem BioAssay.
